Laboratory results taken from PubChem BioAssay.
For some of these results: Measured potencies and affinities stand elsewhere. Calls of active or inactive are those of the source. Unless noted, how the calls were made is not given here.

Assays:
[1] = antimalarial activity against Dd2 strain (AID 2302;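 active means growth inhibition above 50% at the single 2 µM test dose, taken to imply half-maximal potency below 2 µM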;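 further: 0% = DMSO untreated growth and 100% = chloroquine plus artemisinin killed control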); details: P. falciparum Dd2 in RBCs, LDH growth readout, 72 h; at 2 µM; stronger effect = higher value
[2] = HepG2 cytotoxicity, primary screen, cytotoxicity control for P. falciparum antimalarial project, cell-based, ATP luminescence (AID 2303;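 active means inhibition above 50%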;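 further: 0% = DMSO wells and 100% = digitonin-killed cells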); details: HepG2 viability, 24-48 h, at 10 µM, stronger effect = higher value
[3] = target: L-lactate dehydrogenase (Plasmodium falciparum (isolate CDC / Honduras)) (UniProt Q27743); experiment: PfLDH activity inhibition – cell lysate, 3D7 strain, counter-screen for P. falciparum growth inhibition project (AID 2304);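 further: 0% = vehicle and 100% = reference inhibitor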; details: P. falciparum 3D7 crude extract, LDH APAD/NBT absorbance; at 2 µM; stronger effect = higher value
[4] = inhibition of 3D7 malaria parasite growth – strain 3D7 (AID 2306);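 further: 0% = DMSO wells and 100% = chloroquine plus artemisinin control wells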; details: P. falciparum 3D7 erythrocytic growth, LDH absorbance, 72 h; at 2 µM; stronger effect = higher value
[5] = target: Calcium-dependent protein kinase 1 (Plasmodium falciparum (isolate 3D7)) (UniProt P62344); experiment: PfCDPK1 kinase inhibitors, biochemical, TCAMS library (AID 1159585; cut-off not given, nearly all actives have IC50 up to about 0.98 µM;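 further: inhibitors leave more ATP so luminescence rises with inhibition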); details: recombinant PfCDPK1, Kinase-Glo ATP depletion luminescence
[6] = target: Plasmodium falciparum protein kinase 6 (PK6, PF3D7_1337100) (UniProt Q8IDW1); experiment: PfPK6 kinase inhibitors, biochemical, TCAMS library (AID 1159586); details: recombinant PfPK6, Kinase-Glo ATP depletion luminescence
[7] = target: Protein kinase 7 (PK7), Plasmodium falciparum 3D7 (PF3D7_0213400) (UniProt Q7YTF7); experiment: inhibition of Plasmodium PK7 catalytic activity – biochemical, TCAMS antimalarial set, Kinase-Glo luminescence (AID 1159587); details: recombinant PfPK7, Kinase-Glo ATP depletion luminescence
[8] = target: Calcium-dependent protein kinase 4 (Plasmodium falciparum (isolate 3D7)) (UniProt Q8IBS5); experiment: PfCDPK4 kinase inhibitors, biochemical, TCAMS library (AID 1159588; cut-off not given, nearly all actives have IC50 up to about 0.91 µM); details: recombinant PfCDPK4, Kinase-Glo ATP depletion luminescence
Calcium-dependent protein kinase 4 (Plasmodium falciparum (isolate 3D7)), sequence (Q8IBS5 whole entry, looked up): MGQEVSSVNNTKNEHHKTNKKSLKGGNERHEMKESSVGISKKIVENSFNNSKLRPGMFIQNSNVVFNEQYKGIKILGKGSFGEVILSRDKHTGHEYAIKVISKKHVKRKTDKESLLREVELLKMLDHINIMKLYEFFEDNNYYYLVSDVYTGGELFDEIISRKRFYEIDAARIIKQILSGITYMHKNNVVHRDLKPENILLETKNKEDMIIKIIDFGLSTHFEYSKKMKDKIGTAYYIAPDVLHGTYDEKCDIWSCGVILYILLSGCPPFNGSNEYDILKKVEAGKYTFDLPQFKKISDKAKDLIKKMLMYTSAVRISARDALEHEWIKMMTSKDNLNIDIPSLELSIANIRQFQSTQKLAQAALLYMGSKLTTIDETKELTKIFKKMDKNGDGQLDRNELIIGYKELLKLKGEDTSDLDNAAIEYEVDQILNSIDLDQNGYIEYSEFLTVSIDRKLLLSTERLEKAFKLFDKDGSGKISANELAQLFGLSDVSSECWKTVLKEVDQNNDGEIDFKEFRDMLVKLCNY

Calcium-dependent protein kinase 1 (Plasmodium falciparum (isolate 3D7)), sequence (P62344 whole entry, looked up): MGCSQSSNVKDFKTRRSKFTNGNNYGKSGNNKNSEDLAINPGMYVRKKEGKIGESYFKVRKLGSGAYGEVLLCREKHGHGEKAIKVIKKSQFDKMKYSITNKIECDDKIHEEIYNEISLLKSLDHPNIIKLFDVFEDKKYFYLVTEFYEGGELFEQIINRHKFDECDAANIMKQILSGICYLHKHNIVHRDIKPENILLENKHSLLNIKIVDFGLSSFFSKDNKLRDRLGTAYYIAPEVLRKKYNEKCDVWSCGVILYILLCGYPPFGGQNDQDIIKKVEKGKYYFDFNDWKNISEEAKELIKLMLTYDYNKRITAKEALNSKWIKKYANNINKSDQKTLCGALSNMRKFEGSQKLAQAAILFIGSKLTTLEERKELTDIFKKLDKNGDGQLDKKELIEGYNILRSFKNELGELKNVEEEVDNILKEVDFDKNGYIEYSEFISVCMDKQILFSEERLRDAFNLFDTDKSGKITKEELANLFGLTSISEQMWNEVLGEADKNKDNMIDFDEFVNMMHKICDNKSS
Protein kinase 7 (PK7), Plasmodium falciparum 3D7 (PF3D7_0213400), sequence (Q7YTF7 1-343): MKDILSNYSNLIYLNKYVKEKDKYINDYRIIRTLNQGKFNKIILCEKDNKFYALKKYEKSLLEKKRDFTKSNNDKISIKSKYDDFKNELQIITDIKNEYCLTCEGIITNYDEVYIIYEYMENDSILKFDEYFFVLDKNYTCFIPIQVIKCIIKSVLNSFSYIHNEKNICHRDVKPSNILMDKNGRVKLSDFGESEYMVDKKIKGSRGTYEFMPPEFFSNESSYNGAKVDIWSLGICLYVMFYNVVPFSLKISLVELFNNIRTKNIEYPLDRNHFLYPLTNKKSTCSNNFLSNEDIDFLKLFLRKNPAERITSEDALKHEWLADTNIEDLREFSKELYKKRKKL
Plasmodium falciparum protein kinase 6 (PK6, PF3D7_1337100), sequence (Q8IDW1 1-305): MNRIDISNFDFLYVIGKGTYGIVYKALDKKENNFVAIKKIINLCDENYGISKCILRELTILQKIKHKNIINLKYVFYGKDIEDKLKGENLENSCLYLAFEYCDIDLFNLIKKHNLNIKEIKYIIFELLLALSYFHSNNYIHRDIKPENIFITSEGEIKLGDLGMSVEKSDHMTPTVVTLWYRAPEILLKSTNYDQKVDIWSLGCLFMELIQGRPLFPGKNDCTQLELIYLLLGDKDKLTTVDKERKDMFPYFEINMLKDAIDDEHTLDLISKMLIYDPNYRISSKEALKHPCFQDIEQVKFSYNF
L-lactate dehydrogenase (Plasmodium falciparum (isolate CDC / Honduras)), sequence (Q27743 whole entry, looked up): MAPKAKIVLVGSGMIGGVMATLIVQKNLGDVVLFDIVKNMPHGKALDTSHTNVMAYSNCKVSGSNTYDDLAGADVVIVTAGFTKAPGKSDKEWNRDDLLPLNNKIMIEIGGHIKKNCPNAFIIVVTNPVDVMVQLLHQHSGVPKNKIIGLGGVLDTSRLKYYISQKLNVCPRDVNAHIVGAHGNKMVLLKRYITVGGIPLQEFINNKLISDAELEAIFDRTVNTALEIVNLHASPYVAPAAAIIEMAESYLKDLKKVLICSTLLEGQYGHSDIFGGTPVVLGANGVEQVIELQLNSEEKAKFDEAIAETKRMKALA

O=C(NC1CCCCC1)N(Cc1cccc(-c2ccc(CNCc3ccc4c(c3)OCO4)cc2)c1)C1CCN(Cc2ccccc2)CC1
active: growth inhibition [1] 59% | growth inhibition [4] 92%
inactive: inhibition [2] 13% | inhibition [3] -9% | outcome [5] | outcome [6] | outcome [7] | outcome [8]

COc1ccc(CNCc2ccc(-c3cccc(-c4nc5c(C)cccc5[nH]4)c3)cc2)cc1
active: growth inhibition [1] 101% | inhibition [2] 69% | growth inhibition [4] 102%
inactive: inhibition [3] -7% | outcome [5] | outcome [6] | outcome [7] | outcome [8]

CCCN(CCC)CCCNc1ccc(C(=O)Nc2ccc(OCC)cc2)cc1[N+](=O)[O-]
inactive: growth inhibition [1] 2% | inhibition [2] 7% | inhibition [3] -4% | outcome [5] | outcome [6] | outcome [7] | outcome [8]
active: growth inhibition [4] 89%

CCOc1ccccc1CCNC(C)Cc1ccc(C(=O)Nc2ccc(CC(C)NCCc3cccc(Cl)c3)cc2)cc1 (stereo not given)
active: growth inhibition [1] 59% | inhibition [2] 100% | growth inhibition [4] 97%
inactive: inhibition [3] -3% | outcome [5] | outcome [6] | outcome [7] | outcome [8]

CC(C)[C@H](NC(=O)c1c(F)cccc1F)C(=O)Nc1ccc(Cc2nc3ccccc3s2)cc1
active: growth inhibition [1] 72% | growth inhibition [4] 82%
inactive: inhibition [2] 3% | inhibition [3] 0% | outcome [5] | outcome [6] | outcome [7] | outcome [8]

CC(Oc1cc(-n2cnc3ccc(NC(=O)CCN4CCCCC4)cc32)sc1C(N)=O)c1ccccc1Cl (stereo not given)
active: growth inhibition [1] 98% | inhibition [2] 95% | growth inhibition [4] 99%
inactive: inhibition [3] 1% | outcome [5] | outcome [6] | outcome [7] | outcome [8]

CCOC(=O)c1ccc(Nc2cc(Nc3ccc(C(=O)OCC)cc3)nc(C)n2)cc1
active: growth inhibition [4] 99%
inactive: growth inhibition [1] 33% | inhibition [2] 4% | inhibition [3] 4% | outcome [5] | outcome [6] | outcome [7] | outcome [8]

CC(=O)NC1=NC(C)(C)N(OCCCOc2ccc(Cl)c(Cl)c2)C(NC(C)=O)=N1
active: growth inhibition [1] 94% | inhibition [2] 65% | growth inhibition [4] 96%
inactive: inhibition [3] 0% | outcome [5] | outcome [6] | outcome [7] | outcome [8]

Cc1cc(-c2cccc(CNCCc3ccc(Cl)cc3)c2)cnc1N
active: growth inhibition [4] 90%
inactive: growth inhibition [1] 3% | inhibition [2] 19% | inhibition [3] 0% | outcome [5] | outcome [6] | outcome [7] | outcome [8]

O=c1cc(NCCCCNCc2cccc(Br)c2)[nH]c2ccccc12
active: growth inhibition [4] 98%
inactive: growth inhibition [1] 19% | inhibition [2] -1% | inhibition [3] 0% | outcome [5] | outcome [6] | outcome [7] | outcome [8]

O=C(NCC1CCC(C(=O)NCc2cccc3ccccc23)CC1)c1ccc(O)c(-c2ccc(Cl)c(Cl)c2)c1 (stereo not given)
active: growth inhibition [1] 92% | growth inhibition [4] 100%
inactive: inhibition [2] 0% | inhibition [3] -6% | outcome [5] | outcome [6] | outcome [7] | outcome [8]

OC(c1cc(C(F)(F)F)nc2c(F)cccc12)C1CCCCN1 (stereo not given)
inactive: inhibition [2] -4% | inhibition [3] -2% | outcome [5] | outcome [6] | outcome [7] | outcome [8]
active: growth inhibition [1] 74% | growth inhibition [4] 98%

COc1cc2ncnc(Nc3ccc(OCc4ccccc4)c(OCc4ccccc4)c3)c2cc1OC
active: growth inhibition [1] 57% | growth inhibition [4] 100%
inactive: inhibition [2] 4% | inhibition [3] -1% | outcome [5] | outcome [6] | outcome [7] | outcome [8]

COCCCNC(=O)[C@H]1CNCCN1C(=O)c1ccccc1
inactive: inhibition [3] -2% | outcome [5] | outcome [6] | outcome [7] | outcome [8]
active: growth inhibition [1] 95% | inhibition [2] 53% | growth inhibition [4] 97%

Fc1ccc2c(NN=Cc3ccccc3)ccnc2c1
inactive: inhibition [2] 1% | inhibition [3] 2% | outcome [5] | outcome [6] | outcome [7] | outcome [8]
active: growth inhibition [1] 99% | growth inhibition [4] 100%

O=C(Nc1ccc(OC2CCN(Cc3ccccc3)CC2)c(Cl)c1)c1ccsc1
inactive: inhibition [2] 3% | inhibition [3] 4% | outcome [5] | outcome [6] | outcome [7] | outcome [8]
active: growth inhibition [1] 92% | growth inhibition [4] 87%

Cc1ccc(N2CCN(C(=O)c3cccc(-c4cncc5nc(-c6ccco6)n(C)c45)c3)CC2)nc1
inactive: inhibition [2] -13% | inhibition [3] -1% | outcome [5] | outcome [6] | outcome [7] | outcome [8]
active: growth inhibition [1] 91% | growth inhibition [4] 94%

O=C(Nc1cccc(CN2CCCN(Cc3ccc4c(c3)OCO4)CC2)c1)c1cc2ccccc2s1
inactive: growth inhibition [1] 11% | inhibition [2] 32% | inhibition [3] 2% | outcome [5] | outcome [6] | outcome [7] | outcome [8]
active: growth inhibition [4] 95%

Fc1ccc(C(OCC2CCCN(Cc3cccc4cccnc34)C2)c2ccc(F)cc2)cc1 (stereo not given)
inactive: inhibition [2] 21% | inhibition [3] 3% | outcome [5] | outcome [6] | outcome [7] | outcome [8]
active: growth inhibition [1] 97% | growth inhibition [4] 98%

CCN(CC)CCN(Cc1ccc(-c2ccc(C(F)(F)F)cc2)cc1)C(=O)Cn1c(/C=C/c2ccco2)nc(=O)c2ccccc21
active: growth inhibition [1] 86% | growth inhibition [4] 94%
inactive: inhibition [2] 28% | inhibition [3] -2% | outcome [5] | outcome [6] | outcome [7] | outcome [8]
